High-throughput results as filed in PubChem BioAssay.
This is a sample that favours compounds with a hit; in the whole collection about 1.6% have one here.
m5-HT2A agonist = mouse Htr2a agonists via beta-arrestin recruitment, primary screen, cell-based, luminescence | activation, % at 7.6 µM | CHO-K1 mHTR2A beta-arrestin complementation; percent of 30 µM serotonin response | actives 0.66% (n = 360,000);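 active means activation above a run cutoff, the mean activation of all tested compounds plus 3 SD, cut at about 14% in these data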
OPRM1-OPRD1 ag = agonists of OPRM1-OPRD1 heterodimerization, primary screen, cell-based, luminescence; actives 0.3% (n = 340,000); activation, % at 9.3 µM; cells; in the data active means activation above about 18%
OPRM1-OPRD1 inv = inverse agonists of MOR-DOR heterodimerization, primary screen, cell-based, luminescence | cell-based MOR-DOR heterodimer luminescence, inverse agonism | inhibition, % at 9.3 µM | actives 0.21% (n = 340,000) | AID 504357, 2011; in the data active means inhibition above about 22%, passing the limit was not always enough
HTR5A inv ag = HTR5A inverse agonists in luminescence cell assay, primary screen, counter-screen for OPRM1-OPRD1 heterodimer inverse agonist project, full-deck HTS; 5-hydroxytryptamine receptor 5A (Homo sapiens), P47898; HTR5A cell line, inverse agonism; inhibition, % at 9.3 µM; actives 0.083% (n = 340,000); AID 504634, 2011; in the data active means inhibition mostly above about 23%, no sharp cut-off; inactive means mostly below about 18%
HTR5A ag = HTR5A agonists in luminescence cell assay, primary screen, counter-screen for OPRM1-OPRD1 heterodimer agonist project, full-deck HTS; 5-hydroxytryptamine receptor 5A (Homo sapiens), P47898; cell-based; activation, % at 9.3 µM; actives 0.61% (n = 340,000); in the data active means activation mostly above about 9.5%, no sharp cut-off; inactive means mostly below about 7.6%
Large screens that a line does not name were inactive; ! = not active in a repeat.

CCN(CC)c1ccc(C(=O)NNC(=O)Cn2c(=O)cnc3ccccc32)cc1	none (no result: OPRM1-OPRD1 ag, OPRM1-OPRD1 inv, HTR5A inv ag, HTR5A ag)
COC(=O)CCC(=O)OC1(C)C(=O)C2=CN(C3CC3)C(c3ccc(OC)cc3)=CC2=C(Br)C1=O (stereo not drawn)	HTR5A ag 9.4
CCC1Nc2ncnc(N3CCN(c4ccccc4)CC3)c2N(Cc2ccc(Br)cc2)C1=O (stereo not drawn)	OPRM1-OPRD1 inv 78.6, HTR5A inv ag 78.7
CC(SC(=S)N(C)Cc1cccs1)C(=O)O (stereo not drawn)	none
Cc1ccccc1-n1c(SCc2cccc(F)c2)nc2[nH]ncc2c1=O	HTR5A ag 14
O=C(Nc1ccc(F)cc1)C(c1cccc(F)c1)N1CCN(Cc2c(F)cccc2Cl)CC1 (stereo not drawn)	none (no result: OPRM1-OPRD1 ag, OPRM1-OPRD1 inv, HTR5A inv ag, HTR5A ag)
CCCc1ccc(C(=O)NNC(=O)c2ccc(Br)cc2)cc1	none
C/C(=N/NS(=O)(=O)c1cc(C)ccc1C)c1c[nH]c2ccccc12	HTR5A ag 12
O=C1c2ccccc2C(=O)N1Nc1ccc([N+](=O)[O-])cc1[N+](=O)[O-]	HTR5A inv ag 35.3
COc1ccc(S(=O)(=O)N2CCOCC2)cc1NC(=O)CSc1ncccn1	HTR5A ag 10.8
Cc1nc2c(C(=O)N3CCOCC3)cnn2c(C)c1Cc1ccc(Cl)cc1	HTR5A ag 12
CCS(=O)(=O)N1CCC(C(=O)Oc2ccc(C(=O)OC)cc2)CC1	none
O=C(CNc1ccccc1)N/N=C/c1c[nH]c2ccccc12	HTR5A ag 13
CCOc1cc(/C=N/N=C(N)N)ccc1OCc1ccc(Cl)cc1	none
CC1=CC(=O)C=C(C)C1=NOC(=O)/C=C\c1ccccc1	HTR5A ag 12.8
COc1cc(/C=N/N=C(N)N)ccc1OCc1ccc(Cl)cc1	HTR5A ag 10
CC(C)Nc1nc(Nc2ccc(F)cc2)c2sccc2n1	none (no result: OPRM1-OPRD1 ag, OPRM1-OPRD1 inv, HTR5A inv ag, HTR5A ag)
CC(=O)Nc1ccc(-c2ccnc3c2CC(C)(C(=O)Nc2cccc(OC(F)(F)F)c2)O3)cc1 (stereo not drawn)	none (no result: OPRM1-OPRD1 ag, OPRM1-OPRD1 inv, HTR5A inv ag, HTR5A ag)
O=C1c2cccnc2-c2ncccc21	none
COCCN(Cc1ccc(C)cc1)C(=O)[C@H]1O[C@@H](n2ccc(N)nc2=O)[C@H](O)[C@@H]1O	none (no result: OPRM1-OPRD1 ag, OPRM1-OPRD1 inv, HTR5A inv ag, HTR5A ag)
Cc1ccc(S(=O)(=O)/N=C2\C=C(Nc3cccc(C(=O)O)c3)C(=O)c3ccccc32)c(C)c1	none
CCOc1ccc(NC(=O)c2ccc(NC(=S)NC3CCCCC3)cc2)cc1	HTR5A ag 9.9
Cc1ccc(C(=O)N2CCC2(C)C(=O)NC(C)C)cc1 (stereo not drawn)	none (no result: OPRM1-OPRD1 ag, OPRM1-OPRD1 inv, HTR5A inv ag, HTR5A ag)
Cc1cn(-c2cc(C(=O)Nc3ccc(C)c(NC(=O)C(=O)c4c[nH]c5ccccc45)c3)cc(C(F)(F)F)c2)cn1	m5-HT2A agonist 16.5!
Nc1ccc(-c2c3ccc(=O)cc-3oc3cc(O)ccc23)c(C(=O)O)c1	OPRM1-OPRD1 inv 32
Cc1ccc(NNC(=O)c2cc(C)on2)c(C)c1	none
O=C(CCl)N(C/C=C/c1ccccc1)c1ccc2c(c1)OCCO2	OPRM1-OPRD1 ag 38, HTR5A ag 71
CCCCCC(=O)N1C[C@@H](n2cc(COC(=O)c3ccccc3)nn2)[C@H](O)C[C@@H]1c1ccc(C)cc1	none (no result: OPRM1-OPRD1 ag, OPRM1-OPRD1 inv, HTR5A inv ag, HTR5A ag)
COC(=O)c1sc(N)c(C(=O)OC)c1COC(=O)c1c(C)noc1C	OPRM1-OPRD1 inv 46, HTR5A inv ag 46
COCCN(C(=S)Nc1ccccc1OC)C1CCN(C(C)=O)CC1	none
COC(=O)CN(c1cc(OC)ccc1OC)S(=O)(=O)c1ccc(OC)c(OC)c1	HTR5A ag 9.2
COc1ccc(C2C(O)C(c3c[nH]c4ccccc34)=NN2C(=O)CCl)cc1 (stereo not drawn)	OPRM1-OPRD1 ag 60, HTR5A ag 56
CC(C)c1cc(C(=O)NNC(=S)NCc2ccco2)c(O)c(C(C)C)c1	HTR5A ag 10.0
COc1ccc2[nH]cc(CCn3ccc(=O)c(C)c3C)c2c1	HTR5A ag 11
COc1ccc(C2NN=C(c3c[nH]c4ccccc34)C2O)cc1 (stereo not drawn)	none
